In all, about 5,500 compounds went through this assay and about 2,000 (36%) were called active. Inconclusive results (about 18%) are left out. No stated cut-off is given here; in the data, active means normalized growth mostly below about 0.91 (no sharp cut-off); inconclusive means no clear call, values can overlap the other calls; inactive means mostly above about 0.92. Some of the results follow.
Experiment: chemical genetic growth profiling, strain panel (AID 1159580);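 further: tested at 20 µM; growth read once vehicle control cultures reached saturation at 30 °C; 1 = growth at the plate median or of vehicle wells; lower values mean less growth of the strain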
Details: S. cerevisiae deletion strains, growth OD

Measured: normalized growth

CCN1CCC[C@H]1CNC(=O)c1c(O)c(Cl)cc(Cl)c1OC
inactive: locus YAL040C, strain CLN3, hits give low values 1.01 | locus YCL061C, strain MRC1 (second series), hits give low values 1 | locus YDR363W, strain ESC2, hits give low values 1.03 | locus YER002W, strain NOP16, hits give low values 0.998 | locus YGR229C, strain SMI1, hits give low values 1.02 | locus YMR263W, strain SAP30, hits give low values 1.01 | locus YMR307W, strain GAS1, hits give low values 1 | locus YNL128W, strain TEP1, hits give low values 1.03 | locus YNL175C, strain NOP13, hits give low values 1.01 | locus YNL197C, strain WHI3, hits give low values 1.01 | locus YNL224C, strain SQS1, hits give low values 1.03 | locus YNL322C, strain KRE1, hits give low values 1.02 | locus YOR083W, strain WHI5 (second series), hits give low values 1.02 | locus YPL241C, strain CIN2, hits give low values 0.996
